High-throughput results deposited in PubChem BioAssay by several laboratories.
A selection: hits, their analogues and other compounds. The true share with any hit is near 4.1%.
aSyn 5UTR inh = MLPCN primary screen, SNCA 5' untranslated region | alpha-synuclein 5'UTR reporter, inhibitor activity | inhibition, % (tested at 7.5 µM) | hit rate 0.82% among 300,000 | AID 1813; in the data active = inhibition above about 60%;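 also: H4 neuroglioblastoma cells stably carrying SNCA 5'UTR luciferase fusion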
CSC inhib = blocks cancer stem cells. cancer stem cell-like cells viability, luminescence. inhibition, % at 7.5 µM. hit rate 1.1% among 300,000. AID 2717; in the data active = inhibition above about 75%; tested in HMLE shEcad cells
Mdm2 MdmX PPI = human Mdm2/MdmX binding inhibition; hit rate 3% among 330,000; SaOS-2 split-luciferase Mdm2/MdmX complementation, luminescence; AID 485346; O15151+Q00987; inhibition, % at 8 µM;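 active = inhibition of at least 50% at 8 µM in the primary screen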
Target sequence (O15151 whole entry, looked up): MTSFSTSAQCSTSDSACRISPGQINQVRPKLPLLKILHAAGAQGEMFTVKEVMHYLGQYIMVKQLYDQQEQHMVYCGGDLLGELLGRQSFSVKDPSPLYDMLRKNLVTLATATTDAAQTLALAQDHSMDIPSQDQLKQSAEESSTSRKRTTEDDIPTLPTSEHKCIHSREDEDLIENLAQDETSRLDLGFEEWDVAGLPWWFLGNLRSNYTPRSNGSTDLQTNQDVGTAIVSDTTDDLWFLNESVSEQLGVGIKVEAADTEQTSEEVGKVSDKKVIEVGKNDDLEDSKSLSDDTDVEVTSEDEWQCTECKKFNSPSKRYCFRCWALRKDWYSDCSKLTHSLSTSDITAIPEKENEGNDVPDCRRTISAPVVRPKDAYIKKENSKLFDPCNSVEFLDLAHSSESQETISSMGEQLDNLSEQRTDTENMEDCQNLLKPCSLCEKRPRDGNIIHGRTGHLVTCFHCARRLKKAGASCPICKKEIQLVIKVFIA
Target sequence (Q00987 whole entry, looked up): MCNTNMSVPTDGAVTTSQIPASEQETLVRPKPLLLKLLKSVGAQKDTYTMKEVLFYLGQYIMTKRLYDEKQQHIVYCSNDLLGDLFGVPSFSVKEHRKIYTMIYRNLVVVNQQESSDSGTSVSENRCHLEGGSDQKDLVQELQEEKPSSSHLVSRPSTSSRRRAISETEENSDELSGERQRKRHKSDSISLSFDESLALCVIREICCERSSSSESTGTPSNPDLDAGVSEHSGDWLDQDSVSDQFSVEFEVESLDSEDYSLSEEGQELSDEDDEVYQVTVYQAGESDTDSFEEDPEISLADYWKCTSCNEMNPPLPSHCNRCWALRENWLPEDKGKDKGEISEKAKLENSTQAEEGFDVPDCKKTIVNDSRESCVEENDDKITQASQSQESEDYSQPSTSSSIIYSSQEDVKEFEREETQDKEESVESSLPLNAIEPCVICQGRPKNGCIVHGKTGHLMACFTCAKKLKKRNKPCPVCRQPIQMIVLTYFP
Bfl-1 A1 inh = inhibitors of the anti-apoptotic protein A1, read as caspase activation | MEF A1-2A-BIM cells, Caspase-Glo 3/7 luminescence, 3 h; percent of clofoctol response, vehicle zero | caspase activation, % (no concentration beside the values) | hit rate 0.066% among 330,000;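 active = over half of replicate activation scores above 10%, or exactly half above 10 with the replicate mean above 10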
Beta apoptosis = beta cell apoptosis inhibition; AID 435005; protection from apoptosis, % (test concentration not listed); hit rate 0.8% among 300,000; INS-1E cytokine-induced death, ATP luminescence, 48 h; percent of positive-control rescue, neutral wells zero;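 active = Every replicate reaches about 75%, or at least half do and their mean reaches it too, limit read from the data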;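 also: higher means more ATP so stronger rescue from cytokine killing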
Mdm2-MdmX conf = human Mdm2/MdmX binding inhibition, confirmed; hit rate 55% among 10,000; luminescent assay; shares compounds with Mdm2 MdmX PPI; inhibition, % at 8 µM; in the data active = inhibition above about 40%
FLuc counter = counter-screen for Mdm2/MdmX inhibitors: full-length luciferase | SaOS-2 full-length luciferase counterscreen, luminescence | inhibition, % at 8 µM | shares compounds with Mdm2 MdmX PPI | hit rate 77% among 6,200;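 active = mean inhibition at 8 µM reaching about 37%, which flags the compound as non-specific, limit read from the data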;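 also: p53-null SaOS-2 cells with luciferase driven by a doxycycline-inducible promoter; compound on cells about two nights before reading with doxycycline added after day one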
Hits are given with their value; - = inactive; ? = inconclusive; . = not tested or not shown.

SMILES	aSyn 5UTR inh	CSC inhib	Mdm2 MdmX PPI	Bfl-1 A1 inh	Beta apoptosis	Mdm2-MdmX conf	FLuc counter
O=C1N(c2ccccc2C(F)(F)F)O[C@@]1(c1ccccc1)C1CCCC1	.	-	77	-	-	51	56
COc1ccc(C(CNC(=O)CSc2ccc(Br)cc2C)N2CCOCC2)cc1 (centres undefined)	-	-	-	-	-	.	.
Cc1ccc(/C=N/NC(=O)c2cc(-c3ccncc3)nc3ccccc23)o1	-	.	-	.	.	.	.
Cc1ccccc1S(=O)(=O)Cc1ccc(C(=O)N2CCN(c3cccc(C)c3C)CC2)o1	101	-	57	-	-	68	50
CCCC(C)NC(=O)c1cc(S(=O)(=O)N2CCCCCC2)ccc1OC (centres undefined)	.	-	-	-	-	.	.
COc1ccc(CC2=CC(=O)c3ccccc3C2=O)cc1	-	-	55	-	.	-	.
O=[N+]([O-])c1ccc(S(=O)(=O)CC(CN2CCOCC2)N2CCOCC2)cc1 (centres undefined)	-	-	-	-	-	.	.
O=C(c1ccc(Br)cc1)N1CCC(C(=O)N2CCN(Cc3ccccc3)CC2)CC1	-	-	-	-	-	.	.
CCC1N=C(SC)NC(C)=C1C(=O)c1ccccc1 (centres undefined)	-	-	-	-	-	.	.
CCOc1ccc(NC(=O)CN(C)S(=O)(=O)c2cccc3cccnc23)cc1	-	-	-	-	-	.	.
COC(=O)c1ccc(C)c(NS(=O)(=O)c2ccc(OC)cc2)c1	81.9	-	70.1	-	-	60.5	100.2
Cc1cc(O)c2c(c1O)C(=O)[C@]13C(=C2O)C(=O)[C@@H]2[C@@H](O)[C@H]1[C@@H]1[C@H](O)[C@H]3C(=O)C3=C(O)c4c(O)cc(C)c(O)c4C(=O)[C@]312	.	.	87.2	.	.	84.5	-
Cc1ccc(OCCC(=O)NNC(=O)c2nn(C)c(=O)c3ccccc23)cc1	.	.	-	-	-	.	.
CC1=NOC(=O)/C1=C\c1ccc(-c2cccc(Cl)c2)o1	-	-	96	?	-	-	.
CN1CCN(c2ccc(S(=O)(=O)N3CCOCC3)cc2NC(=O)CC(C)(C)C)CC1	.	-	-	-	-	.	.
COc1ccc(NC(=O)c2ccco2)cc1NC(=O)c1cccc(F)c1	-	.	-	.	.	.	.
Cc1cc(C)cc(C(=O)OCC(=O)NCc2cccs2)c1	-	-	-	-	-	.	.
CCO[C@H]1OC(C(=O)NCc2nc3ccccc3[nH]2)=C[C@@H](C2CC2)[C@@H]1CCCO	80	-	53	-	-	73	69
C/C(=N\NC(=O)c1ccncc1)c1cccs1	-	-	-	-	-	.	.
CCCCCCSc1cc(-c2nc3ccc(Cl)cn3c2NCCCC)ccc1OC	-	-	-	-	-	.	.
COc1ccc(-c2cc(=Nc3c(C)n(C)n(-c4ccccc4)c3=O)c3ccccc3o2)cc1	-	-	-	-	-	.	.
CC1CCN(CC(O)CN2c3ccccc3Sc3ccccc32)CC1 (centres undefined)	-	-	53.9	-	-	-	.
COc1ccc(CCC(=O)Nc2cccc(S(=O)(=O)N3CCCC3)c2)cc1OC	.	.	-	.	.	.	.
COc1cc(/C=C/c2ccc3cccc(O)c3n2)c(Br)cc1O	-	96.0	97.5	-	-	-	-
O=C(Cn1cnc2cc([N+](=O)[O-])ccc2c1=O)Nc1cccc(S(=O)(=O)N2CCOCC2)c1	-	-	61	-	-	-	.
SMILES	aSyn 5UTR inh	CSC inhib	Mdm2 MdmX PPI	Bfl-1 A1 inh	Beta apoptosis	Mdm2-MdmX conf	FLuc counter
Cc1ccc(N(C)S(=O)(=O)c2cccc(C(=O)NC3CC(C)(C)NC(C)(C)C3)c2)cc1	-	-	-	-	-	.	.
Cc1ccc(O)c(CNCCNCc2cc(C)ccc2O)c1	-	-	73	-	-	52	-
Cc1ccsc1/C=N/NC(=O)C(N)=O	-	-	-	-	-	.	.
CCN(CC(=O)Nc1cccc(F)c1)CC(=O)Nc1ccccc1OC	-	-	-	-	-	.	.
COc1ccc(CCNC(=O)c2cc3c(=O)n4ccccc4nc3n(Cc3ccco3)c2=N)cc1OC	-	-	62	-	.	41	-
COc1c(Br)cc([N+](=O)[O-])c(OC)c1C(=O)NC(=O)Nc1cc(Cl)cc(Cl)c1	-	.	85	-	.	79	85
